Screens as filed in PubChem BioAssay.
pPAFAH inh: pPAFAH enzyme inhibitors, primary screen, biochemical, fluorescence polarization, human; recombinant pPAFAH, FP-rhodamine probe fluorescence polarization; inhibition, % at 3.39 µM; hit rate 1.5% among 330,000;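 active = inhibition above the mean inhibition across the screen plus 3 SD, cut at about 25% in these data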;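 also: inhibitors block binding of the rhodamine activity-based probe so polarization drops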
PAFAH2 FP inh: PAFAH2 enzyme inhibitors, primary screen, biochemical, fluorescence polarization, human; Platelet-activating factor acetylhydrolase 2, cytoplasmic (Homo sapiens), Q99487; recombinant PAFAH2, FP-rhodamine activity probe; inhibition, % at 3.39 µM; hit rate 0.99% among 340,000; AID 492956, 2010;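 active = inhibition above the mean over all tested compounds plus 3 SD, cut at about 30% in these data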;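 also: inhibitors block probe labeling of enzyme so polarization drops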
PAFAH1B2 inh: PAFAH1B2 enzyme inhibitors, primary screen, biochemical, fluorescence polarization, human; Platelet-activating factor acetylhydrolase IB subunit alpha2 (Homo sapiens), P68402; recombinant PAFAH1B2, FP-rhodamine activity probe; inhibition, % at 3.39 µM; hit rate 1.2% among 340,000;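 active = inhibition above the mean of all tested compounds plus 3 SD, cut at about 24% in these data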
Target sequence (P68402 whole entry, looked up): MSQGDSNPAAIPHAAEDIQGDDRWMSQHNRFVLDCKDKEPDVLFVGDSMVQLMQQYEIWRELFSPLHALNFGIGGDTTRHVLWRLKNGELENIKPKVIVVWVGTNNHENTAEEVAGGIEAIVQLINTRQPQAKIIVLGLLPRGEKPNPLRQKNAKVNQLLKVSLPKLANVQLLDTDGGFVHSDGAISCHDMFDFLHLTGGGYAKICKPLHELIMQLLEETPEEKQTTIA
TCR CD3 inh: inhibitors of human TCR-CD3 interaction, primary screen, biochemical, fluorescence, TAMRA-labeled TCR probe. T-cell receptor (TCR). inhibition, % at 9.4 µM. hit rate 0.37% among 360,000. AID 651800, 2012; in the data active = inhibition above about 19%;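 also: recombinant mutant TCR 2C K166C tagged with TAMRA read by polarization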
PAFAH1B3 inh: PAFAH1B3 enzyme inhibitors, primary screen, biochemical, fluorescence polarization, human; Platelet-activating factor acetylhydrolase IB subunit alpha1 (Homo sapiens), Q15102; recombinant PAFAH1B3, FP-rhodamine probe; inhibition, % at 3.39 µM; hit rate 0.28% among 340,000; AID 492972, 2010;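 active = inhibition above the screen-wide average of all tested compounds plus 3 SD, cut at about 25% in these data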
Target sequence (Q15102 whole entry, looked up): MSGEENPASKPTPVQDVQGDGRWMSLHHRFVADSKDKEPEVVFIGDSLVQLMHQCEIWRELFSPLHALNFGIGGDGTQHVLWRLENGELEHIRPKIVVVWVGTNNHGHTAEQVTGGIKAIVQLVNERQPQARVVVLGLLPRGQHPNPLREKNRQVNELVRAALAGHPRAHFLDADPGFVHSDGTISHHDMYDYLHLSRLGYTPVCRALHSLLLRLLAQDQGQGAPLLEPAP
Hits are given with their value; – = inactive; · = not tested or not shown; + = active, no number. Most compounds without a hit are left out; they make up all but 2.7% or so of the library.

SMILES	pPAFAH inh	PAFAH2 FP inh	PAFAH1B2 inh	TCR CD3 inh	PAFAH1B3 inh
O=C(CCNC(=O)c1ccc(Cl)cc1)NCc1cccc(C(F)(F)F)c1	–	–	25	–	–
Cc1c(C(=O)NCc2cccc(C(F)(F)F)c2)sc(=O)n1Cc1ccc(C(=O)N(C)C)cc1	·	·	·	–	·
N#C/C(N=Nc1ccccc1O)=N\Nc1ccccc1O	–	41	36	–	50
COCCCNc1ncnc2ccc(C)cc12	25	–	–	–	–
CN(Cc1ccccc1F)C(=O)CCNC(=O)c1ccc(C(C)(C)C)cc1	–	–	27.9	–	–
Cc1ccc(NC(=O)CN2C(=O)N/C(=C/c3cc(C)n(-c4ccc(C(=O)O)cc4)c3C)C2=O)cc1	·	–	–	–	–
COc1ccc(/C=N\NC(=O)c2sccc2C)cc1Cn1nc(C)cc1C	–	–	–	–	–
COc1ccc(NS(=O)(=O)c2ccc(N3CCOCC3)c(NC(=O)c3cccc(F)c3)c2)cc1	33	–	–	–	–
COc1ccc(NC(=O)CCCC(=O)NCCc2ccc(OC)c(OC)c2)cc1	–	–	–	–	–
CCCCn1c(N)c(N(CCOC)C(=O)c2oc3c(Cl)cccc3c2C)c(=O)[nH]c1=O	·	·	·	–	·
COc1ccc(OCc2cccc(C(=O)O)c2)cc1	–	–	25.1	–	–
COc1ccc(N2Cc3ccc(C(=O)N/N=C\c4ccc(O)cc4O)cc3C2)cc1	39.2	·	·	·	·
CN(C)C(=O)N1CCC(C(=O)N2CCCC(C(=O)c3ccc(C(C)(C)C)cc3)C2)CC1 (stereo not given)	26	–	–	–	–
Cc1ccc(NS(=O)(=O)c2ccc3c(c2)oc(=O)n3C)cc1	·	–	–	–	–
O=C(COC(=O)c1ccccc1NS(=O)(=O)c1cc([N+](=O)[O-])ccc1Cl)c1ccccc1	–	·	·	·	·
ClCc1nc2ccccc2c2ccccc12	–	–	–	–	–
COc1cccc(C(=O)Nc2ccc3nc(N4CCN(c5ncccn5)CC4)cc(C)c3c2)c1OC	82	·	·	·	·
O=C(CSc1ccc(Cl)cc1)NNC(=O)c1cccnc1	–	–	28.0	–	–
Cc1cnc(C(=O)OCC(=O)N2CCC(C)CC2)cn1	–	–	–	–	–
COc1cc(CCC(=O)OCC(=O)NC2CCCC(C)C2C)cc(OC)c1OC (stereo not given)	–	–	–	–	–
Cc1ccc(NC(C)c2cc(Cl)ccc2O)cc1 (stereo not given)	–	–	28	–	–
CC(=O)Oc1ccc(C(=O)Cc2ccc3ccccc3n2)c(O)c1C	–	–	–	–	–
O=c1ccc(NS(=O)(=O)c2ccc(Cl)cc2)cn1Cc1ccc(Cl)c(Cl)c1	–	–	28	–	–
COc1ccc(CC(=O)OCC(=O)Nc2ccc(Cl)cc2C)cc1	–	–	–	–	–
C[C@H](O)[C@@H]1C(=O)N2CCc3c([nH]c4c(-c5ccccc5)cccc34)[C@@H]2C[C@@H]1N(C)C(=S)NCCc1ccccc1	·	·	·	–	·
SMILES	pPAFAH inh	PAFAH2 FP inh	PAFAH1B2 inh	TCR CD3 inh	PAFAH1B3 inh
O=C(Nc1nc2ccccc2[nH]1)C1CC1	–	–	–	–	–
COc1ccc(OC)c(C2C(C#N)=C(N)Oc3cc(C)[nH]c(=O)c32)c1 (stereo not given)	–	–	–	–	–
CN(C(=O)COC(=O)c1ccc(Cl)c(S(=O)(=O)NCc2ccccc2)c1)C1CCS(=O)(=O)C1 (stereo not given)	·	–	34	–	–
C=CCN=C1NC(c2ccc(Cl)cc2)C(C(=O)OC)=C(C)N1Cc1ccccc1C(F)(F)F (stereo not given)	·	·	·	–	·
O=C(COC(=O)c1ccc([N+](=O)[O-])s1)NC(=O)NCc1ccccc1	–	40.3	–	–	30.3
CCCSc1nsc(NC(=O)CCC)n1	30.9	–	–	–	–
COc1cccc(CNC(=O)[C@H]2CCCN2)c1	·	·	·	–	·
COc1ccc(CN(C(=S)Nc2ccccc2)C2CC(=O)N(c3ccc(F)cc3)C2=O)cc1 (stereo not given)	–	–	–	–	–
CC(Nn1cnnc1)c1cc(Cl)ccc1O (stereo not given)	–	–	–	–	–
O=C(C=C1SCCS1)/C=C/c1ccco1	24.6	–	–	–	–
Cc1ccc(Oc2ccc(S(=O)(=O)Nc3ccc(C(=O)O)cc3)cc2)cc1	29	–	–	–	–
COc1cccc(C(=O)Nc2cccc(C(=O)NC3=NN(c4c(Cl)cc(Cl)cc4Cl)C(=O)C3)c2)c1	30	–	–	–	–
O=C(Nc1nc2ccccc2[nH]1)C12CC3CC(CC(C3)C1)C2	–	–	29	–	–
N#CCC(=O)NNC(=S)NC(=O)C(c1ccccc1)c1ccccc1	–	–	29	–	–
Cc1ccc(C2(c3noc(CN4CCOCC4)n3)CCCC2)cc1	–	–	–	–	–
CCCNC(=O)COc1coc(CN2CCN(c3cccc(Cl)c3)CC2)cc1=O	–	–	–	–	–
COc1cc2c(c(OC)c1OC)C1(CCCCC1)CC2NC(=O)c1ccncc1 (stereo not given)	·	·	·	–	·
CC(NC(=O)COC(=O)C12CC3CC(CC(Br)(C3)C1)C2)c1ccccc1 (stereo not given)	–	–	41	–	–
Cc1[nH]n(-c2ccccc2)c(=O)c1C(C[N+](=O)[O-])c1ccc(Br)cc1 (stereo not given)	–	–	35	–	–
O=C(O)c1cc(-c2ccc(Cl)c(Cl)c2)n(-c2ccccc2)n1	–	–	28.8	–	–
COc1cccc(N=Nc2c(N)[nH]n3c(=O)c4c(nc23)CCCC4)c1	30	·	·	–	·
COCC(C)N=C1NN=C(c2cc(C)n(Cc3ccccc3Cl)c2C)CS1 (stereo not given)	26.4	–	–	–	–
Cc1cc2[nH]c(=O)c(=O)[nH]c2cc1S(=O)(=O)N1CCC(C)CC1	–	–	25.0	–	–
Cc1ccccc1S(=O)(=O)N1[C@@H](c2ccc(Br)cc2)C(C(=O)O)=CC[C@H]1c1ccc(Cl)cc1	–	–	84	–	–
COc1cccc(-c2cc(CNC(=O)[C@H]3O[C@@H](n4cnc(C(N)=O)n4)[C@H](O)[C@@H]3O)no2)c1	·	·	·	–	·
SMILES	pPAFAH inh	PAFAH2 FP inh	PAFAH1B2 inh	TCR CD3 inh	PAFAH1B3 inh
CC1CCN(S(=O)(=O)c2cccc(C(=O)Nc3nncs3)c2)CC1	–	–	26	–	–
CNC(=O)Cn1ncc2c(C)n(Cc3ccc(C)cc3)c(C)c2c1=O	–	–	–	–	–
O=C(NCCCN1CCOCC1)c1cccc(S(=O)(=O)Nc2ccc(F)cc2)c1	27	–	–	–	–
Cc1cc(NC(=O)CSCc2ccccc2)no1	–	–	–	–	–
NS(=O)(=O)c1ccc(NC(=S)Nc2ccc(S(=O)(=O)Nc3nccs3)cc2)cc1	·	·	·	–	·
CC(C)CNC(=O)CSc1ccc(Cl)cc1	–	–	26	–	–
CN(C)S(=O)(=O)c1cc(NC(=O)COC(=O)CC2CC3CCC2C3)ccc1Cl (stereo not given)	26.3	77.0	–	–	–
